Source: PubChem BioAssay
Compounds with a hit are over-represented: about 28% of the library has one in this group of screens.
CYP2C19 activ = human CYP2C19 activators, primary screen, biochemical, luminescence; activation factor at 5 µM; 96,000 tested, under 10 active; recombinant CYP2C19, luciferin-H EGE luminescence; hits give high values; 0 = fully inhibited enzyme, 1 = untreated enzyme;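 active = activation factor of at least 2 at 5 µM in the primary screen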;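 note: 0 = wells with 2.5 mM tranylcypromine and 1 = vehicle-only wells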
Target sequence (P33261 whole entry, looked up): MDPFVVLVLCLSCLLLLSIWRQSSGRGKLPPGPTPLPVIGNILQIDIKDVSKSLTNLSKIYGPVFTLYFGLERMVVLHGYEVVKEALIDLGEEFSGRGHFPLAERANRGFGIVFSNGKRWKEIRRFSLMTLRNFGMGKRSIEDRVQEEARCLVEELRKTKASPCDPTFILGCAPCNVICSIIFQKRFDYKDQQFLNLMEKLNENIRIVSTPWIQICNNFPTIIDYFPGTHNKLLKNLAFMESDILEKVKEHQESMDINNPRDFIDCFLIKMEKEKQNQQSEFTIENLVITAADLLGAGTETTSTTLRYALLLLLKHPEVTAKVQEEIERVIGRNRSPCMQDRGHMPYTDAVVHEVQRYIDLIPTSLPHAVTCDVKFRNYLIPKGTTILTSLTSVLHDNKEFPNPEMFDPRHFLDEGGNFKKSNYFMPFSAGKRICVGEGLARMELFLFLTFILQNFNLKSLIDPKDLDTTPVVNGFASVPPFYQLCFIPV
PLK1 kinase inh = human PLK1 kinase inhibitors, primary screen, biochemical, TR-FRET | Serine/threonine-protein kinase PLK1 (Homo sapiens), P53350 | AID 619, 2007 | 97,000 tested, 0.53% active | recombinant PLK1 kinase, TR-FRET peptide phosphorylation | inhibition, % at 10 µM;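 active = inhibition of 50% or more in the single-concentration screen; inactive = inhibition below 50%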;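 note: 0% = DMSO max control and 100% = H-89 dihydrochloride min control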
CYP2C19 inh = blockers of cytochrome P450 2C19 activity – biochemical, luminescence, ADME assay, primary screen; P33261; CYP2C19 Supersomes, luciferin-H EGE luminescence, 30 min; inhibition, % at 5 µM; 96,000 tested, 21% active;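 active = CYP2C19 inhibition above a set limit at 5 µM in the primary screen, cut at about 50% in these data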;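 note: plate controls were negative control wells for no effect and 2.5 mM tranylcypromine positive control for full effect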
CYP2C9 activ = human CYP2C9 activators, primary screen, biochemical, luminescence; Cytochrome P450 2C9 (Homo sapiens), P11712; recombinant CYP2C9, luciferin-H conversion; hits give high values; factor 1 = untreated enzyme, 0 = blocked; activation factor at 5 µM; 96,000 tested, 1.4% active; AID 1024, 2008;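 active = activation factor of 2 or more for CYP2C9 at a 5 µM dose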;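 note: 0 = sulfaphenazole-blocked wells and 1 = vehicle-only wells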
CYP2C9 inhib = blockers of cytochrome P450 2C9 activity – biochemical, luminescence, ADME assay, primary screen; P11712; CYP2C9 Supersomes, luciferin-H conversion; inhibition, % at 5 µM; 96,000 tested, 20% active;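 active = blocking of liver enzyme CYP2C9 beyond about 50% at 5 µM, limit read from the data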
PLK1 PBD inh = Plk1 polo box domain binding inhibitors, primary screen, biochemical, fluorescence polarization | Serine/threonine-protein kinase PLK1 (Homo sapiens), P53350 | Plk1 PBD phosphopeptide binding | inhibition, %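 (tested at about 20 µM)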 | 97,000 tested, 0.13% active; in the data active = inhibition above about 34%, passing the limit was not always enough
Starred values were filed as active, the others as inactive; x = no result shown.

SMILES	CYP2C19 activ	PLK1 kinase inh	CYP2C19 inh	CYP2C9 activ	CYP2C9 inhib	PLK1 PBD inh
CC(=O)c1c(COC(=O)c2ccncc2)nc2ccccc2[n+]1[O-]	0.1	-3	92*	0.6	35	-1
O=C(Nc1cccc(-c2cn3cccnc3n2)c1)c1ccc2c(c1)OCO2	0.9	-17	10	0.4	60*	14
Cn1c(=O)c2c(ncn2CC(=O)Nc2nc3ccc(F)cc3s2)n(C)c1=O	1.2	28	-20	0.4	59*	11
CCOC(=O)C1=C(O)/C(=C\c2ccc(CNC(=O)C(=O)Nc3ccc(C)c(C)c3)o2)N=C1C	0.4	-7	55*	0.2	83*	11
c1ccc(CCNc2ncnc3nc[nH]c23)cc1	0.6	42	38	0.9	13	1
Cn1nc(C(F)(F)F)c(/C=N/OCc2c(Cl)cccc2Cl)c1Cl	0.5	-9	52*	0.2	80*	-42
CCOc1ccccc1N1CCN(C(=O)C2c3ccccc3Oc3ccccc32)CC1	0.2	-8	78*	0.2	85*	-11
Cc1cc2cc(CN(Cc3ccc4c(c3)OCO4)C(=O)c3cnccn3)c3nnnn3c2cc1C	0.4	-4	61*	0.4	63*	5
CCOc1ccc(NC(=O)c2cnccn2)cc1	x	-2	x	x	x	-4
CCCCn1cnc2cc(NCc3ccncc3)ccc21	0.4	1	56*	0.4	62*	7
CC(=O)NC1CSCC1OC(C)=O (stereo not drawn)	1.1	-5	-10	1.2	-20	0
Cc1cc(C)nc(N(C#N)Cc2ccc(Br)cc2)n1	0.3	-13	68*	0.9	6	-16
CCOC(=O)c1c(NC(=O)c2ccc(N3C(=O)C4C5C=CC(C5)C4C3=O)cc2)sc2c1CCCC2 (stereo not drawn)	0.9	5	14	0.3	66*	-14
COC(=O)CSc1nnc(C)n1-c1cccc(C#N)c1	1.2	1	-23	1.2	-18	-11
O=c1c2ccccc2nc(SCc2cn3ccsc3n2)n1-c1ccccc1F	0.2	-13	77*	0	99*	2
Cc1ccc2c(CC(=O)NCC3COc4ccccc4O3)coc2c1 (stereo not drawn)	0	x	100*	0	95*	x
CCOC(=O)C(=CNc1ccccc1C)C(=O)OCC	1	-8	-2	0.9	9	8
O=C(NC1CCN(Cc2ccccc2)CC1)C1CCN(S(=O)(=O)c2cccc3cccnc23)CC1	1.1	x	-14	2.9*	-187	x
CC(C)n1nnnc1SCC(=O)N1CCOCC1	1	x	5	1	0	x
CC(C)(C)c1cc(NC(=O)CCSc2nnc3ccccn23)cc(C(C)(C)C)c1	x	-10	x	x	x	-10
c1cc2[nH]snc2c2nc(C3CC3)nc12	0.7	-17	26	0.9	8	-27
c1ccc(C2=NNC(=NC3CC3)SC2)cc1	0.2	-2	84*	0.5	54*	-17
N#Cc1c(NCCCO)nc(NCc2ccccc2)c2c1CCN(Cc1ccccc1)C2	0.6	-5	44	0	100*	-12
CC1CN=C(N(C(=O)Nc2ccccc2)c2ccc(S(=O)(=O)N3CCOCC3)cc2)S1 (stereo not drawn)	0.9	-1	7	0.5	46	9
O=C(CSc1nnnn1-c1ccccc1)c1cc2ccccc2oc1=O	0.6	-7	40	0.4	60*	-13
SMILES	CYP2C19 activ	PLK1 kinase inh	CYP2C19 inh	CYP2C9 activ	CYP2C9 inhib	PLK1 PBD inh
COc1ccc(S(=O)(=O)N(CC(=O)NCCCN(C)C)c2ccc(C)cc2)cc1OC	1	-7	-3	1	-1	1
O=C(NCN1C(=O)C2C3C=CC(C3)C2C1=O)Nc1cccnc1 (stereo not drawn)	0.9	-13	6	1	-1	0
COc1cc(/C=C(\C#N)c2nc3ccccc3[nH]2)cc(Br)c1OCc1ccc(F)cc1	0.9	-10	15	0.7	28	37
FC(F)(F)c1cccc(NC(=S)Nc2ccc(Cl)cc2Cl)c1	0.8	-8	23	1.2	-24	-7
O=C(NCc1ccco1)c1ccc(CS(=O)(=O)c2cccc(C(F)(F)F)c2)o1	0.7	-7	33	1	2	15
CCOc1ccccc1N(CC(=O)NC1CCCC1)C(=O)CCC(=O)Nc1cc(C)on1	0.2	-8	83*	0.2	83*	15
C=CCN1C(=O)C(Cc2ccc(Br)cc2)S/C1=N\N=C\c1ccco1 (stereo not drawn)	1.1	-16	-11	1	-4	24
COc1ccc(CNC(=O)C(C#N)c2nc3ccccc3nc2N2CCN(C)CC2)cc1 (stereo not drawn)	0.4	1	58*	0.5	46	10
CCOC(=O)Cc1nc2ccccc2[nH]1	0.9	-12	11	1.1	-13	-3
O=C(NCCc1cccs1)C1CC(c2ccccc2[N+](=O)[O-])=NO1 (stereo not drawn)	0.7	-4	30	1.2	-16	1
O=C(c1cc(-c2ccccc2)nc2ccccc12)N1N=C(C(F)F)CC1(O)C(F)F (stereo not drawn)	0.2	-10	82*	0	100*	22
N#Cc1ccsc1NC(=O)COc1ccc(-c2nnco2)cc1	0.2	x	78*	0	95*	x
COc1ccc(C2CC(C(F)(F)F)n3nc(C(=O)O)c(Br)c3N2)cc1 (stereo not drawn)	1.1	-8	-10	1.1	-5	10
Cc1cc(C(=O)N2CCN(c3ncccn3)CC2)cs1	0.2	-10	78*	0.6	40	-16
CSc1nc(Cl)c(Cc2ccc(OC(C)C)cc2)c(N2CCOCC2)n1	0.6	-2	45	0.4	62*	-25
CCc1ccc(CN2CC(C(=O)O)CC2=O)cc1 (stereo not drawn)	0.6	-25	43	1.2	-19	-10
O=C(NCCc1ccccc1)c1ccc(CS(=O)(=O)Cc2ccccc2F)o1	0.6	-13	39	0.7	27	-15
O=C(c1ccco1)N1CCN(Cc2cccnc2)CC1	0.8	-10	18	0.8	16	-16
O=C(CSc1nnc(-c2cnccn2)n1Cc1ccco1)c1ccc(Cl)cc1	0.7	-4	27	0.4	59*	1
Cc1cn(C(=O)C(C)N2C(=O)c3ccccc3C2=O)c(C)n1 (stereo not drawn)	0.5	-13	50*	0.8	25	14
COC(=O)c1ccc(NC(=O)CSc2nnc(-c3ccccc3)n2C)cc1	x	-12	x	x	x	-26
CCOC(=O)C1=C(CN2CCC(C)CC2)NC(=O)NC1c1ccc(Cl)cc1 (stereo not drawn)	0.2	-3	78*	0.1	89*	4
